This is one part of a sample in which hits are shown more often than they occur.
Pf Dd2 growth = blocks in vitro growth of P. falciparum Dd2 | 120,000 compounds, 4.3% hits | Potency, µM (series often up to 28.9 µM), most hits filed as inhibitors | P. falciparum Dd2 growth, SYBR Green, 72 h; active means well fitted inhibition curve with a large enough effect; further: nearly all actives have a fitted effect of over 65% in size
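Infected erythrocytes (Dd2, 0.3% parasitemia, 2.5% hematocrit final) are added to compound in RPMI-1640/Albumax II medium, grown 72 h at 37C in low oxygen, then lysed with saponin/Triton-X containing SYBR Green and read by fluorescence.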
Numbers stand for hits; - = inactive; [ ] = dose if it differs, or a comment.

SMILES	Pf Dd2 growth
CC1(C(=O)NCc2ccncc2)CCCc2cnc(NCc3ccccc3)nc21 (stereo not drawn)	-
COCCn1ccc2c(OCC(=O)Nc3c(C)cc(C)cc3C)cccc2c1=O	-
COc1ccc(-c2cc(C(=O)Oc3ccc(C)cc3)c3cc(C)ccc3n2)cc1	-
Cc1ccc(NC(=O)c2c(NC(=O)C(F)(F)F)sc3c2CCCCC3)cc1	4µM
O=C(c1ccc2c(c1)OCO2)N1C[C@@H](CO)[C@H](c2ccncc2)C1	-
CC1(c2ccccc2)N(Cc2ccccc2F)C(=O)OC12CCN(C(=O)c1cnccn1)CC2 (stereo not drawn)	-
COCC(=O)N1C[C@@H]2C[C@H]1C(=O)N(Cc1ccc(OC(F)(F)F)cc1)c1ccccc1O2	-
COc1ccccc1C1C=C(c2ccc(F)cc2)Nc2nc(-c3ccc(Cl)cc3)nn21 (stereo not drawn)	11µM
Cc1nc2cccnc2n1C1CCN(C(=O)Nc2ccccc2)CC1	-
COc1ccc2cc3cc(C(=O)NCc4ccccc4OC)oc3nc2c1	-
Cc1c(Cl)cccc1NC(=O)CSc1nc(=O)n(Cc2cccnc2)c2c1CCC2	-
CN(CCC1CCOCC1)C(=O)c1cc(COc2ccccc2F)[nH]n1	-
CCOc1cc(C2c3c(oc4ccccc4c3=O)C(=O)N2c2ccccn2)ccc1O (stereo not drawn)	-
O=C(N[C@@H]1CCOC[C@H]1Oc1ccccn1)c1ccccc1-c1ncc[nH]1	-
COCC(=O)NC[C@H]1C[C@@H]2CCN1C[C@@H]2CN1CCCCC1	-
COc1cccc([S+](=O)([O-])N2CCC3(C2)OC(=O)Nc2cnccc23)c1 (stereo not drawn)	-
Cc1cccc(-n2nnnc2S(C)(=O)=O)c1	11µM
CC(Sc1nc(=O)cc(N)n1CCc1ccccc1)C(=O)Nc1ccccc1C#N (stereo not drawn)	11µM
COCC(=O)N[C@H]1CCN2C(=O)N(c3ccc(C)cc3)C(=O)[C@@H]2C1	-
O=C1NCCCN1C1CCN(Cc2ccccc2)CC1	-
CC(C)NC(=O)c1ccc(Cn2c(SCc3ccc(F)cc3)nc3cccnc32)cc1	-
CC(CCc1ccccc1)NC(=O)Cn1ncc2c3ccccc3n(Cc3cccc(Cl)c3)c2c1=O (stereo not drawn)	-
CC(C)c1nc(CN(C)C(=O)c2csc3nc(-c4ccc(F)cc4)cn23)no1	-
O=C(NCC(c1ccc(Cl)cc1)N1CCCCC1)c1ccc(F)cc1 (stereo not drawn)	-
COc1cccc(CNC(=O)C2Cn3cccc3C(=O)N2Cc2ccccc2)c1 (stereo not drawn)	-
SMILES	Pf Dd2 growth
CC(=O)N1CCN(C(=O)c2ccc3c(c2)NC(C)(CCCCc2ccccc2)CO3)CC1 (stereo not drawn)	-
COc1ccc(Cl)cc1NC(=O)c1sc2nc3c(cc2c1N)N1CCC3CC1	-
COc1ccc(C(=O)NCC(c2ccc(N(C)C)cc2)N2CCOCC2)cc1 (stereo not drawn)	-
Cc1noc(C)c1S(=O)(=O)N1CCC(N(CCC(C)C)C2CCOCC2)CC1	13µM
COc1ccc(NC(=O)C2CCN(S(=O)(=O)c3cc(-c4noc(C)n4)ccc3C)CC2)cc1	6.3µM
CCOc1ccc(NC(=O)N2CCC(CN3CCc4ccccc4C3)CC2)cc1	-
O=C(NCCc1ccncc1)C1CC(=O)N(c2n[nH]c3ccccc23)C1 (stereo not drawn)	-
COc1ccccc1CCC(=O)N1C[C@@H](CO)[C@H](N(C)C)C1	-
C=Cc1ccc(Cn2c(C(=O)O)c(CNC3CCCCC3)c3ccc(OC)cc32)cc1	11µM
COc1ccc(-c2n[nH]c3c2CC(=O)N(Cc2ccccn2)C3)cc1F	-
O=C1CO[C@H]2CCN(Cc3ccccc3Cl)CC[C@@H]2N1CCc1cccnc1	-
CCOc1ccccc1CNC(=O)c1cn(-c2ccc(OC)cc2)c(=O)c2ccccc12	8.9µM
CCc1ccccc1NC(=O)c1c(NC(=O)c2ccccc2)sc2c1CCCC2	-
COc1cccc(N2C(=O)NC(=NC3CCCC3)C23CCCN(CCC(C)C)C3)c1 (stereo not drawn)	13µM
CC(=O)c1cccc(C(=O)N2CCC3(CC2)NC(=O)N(Cc2ccccc2)C3=O)c1	-
O=C1NCCCCCCN(C(=O)c2cnccn2)[C@H]2C[C@H](C(=O)N3CCc4ccccc4C3)C[C@@H]12	-
CCc1sc(Nc2cccc(C)c2)nc1-c1cc2cccc(OC)c2oc1=O	-
O=C(NCc1cccs1)c1ccc(CSc2nc3ccncc3n2Cc2cccc(F)c2)cc1	8.91µM
CCCNC(=O)N(C1CCOCC1)C1CCN(C(=O)c2nccc3ccccc23)CC1	-
COc1ccc(NC(=O)C2=C(C)Nc3c(C(=O)Nc4ccc(C)cc4)cnn3C2c2cccc(Cl)c2)cc1 (stereo not drawn)	3.2µM
O=C(O)CCn1ncc2cc(OCC3CCN(C(=O)C4CC4)CC3)ccc21	-
COc1ccccc1Cc1nccc(C2(c3ccccc3Cl)CCNCC2)n1	8.9µM
COc1ccc(-c2cc([C@H]3CN4CC[C@H]3C[C@@H]4CNS(=O)(=O)c3cccs3)n(C)n2)cc1	-
CC(=O)N1CCC(N2CC3(C2)C(=O)N(Cc2ccccc2Cl)C(=O)[C@@H]2C[C@@H](O)CN23)CC1	7.08µM
CCCN1CCN(C(=O)Cn2c(-c3cccs3)cc3cc(F)ccc32)CC1	-
SMILES	Pf Dd2 growth
CCOc1ccc(NC(=O)Cn2cc(C(=O)c3ccc(F)cc3)c(=O)c3cc4c(cc32)OCCO4)cc1	-
CCN1CCN(c2nc3c(s2)CN(Cc2ccco2)CC3)CC1	-
O=C(C1CCCC1)N1CCn2c(nn(-c3ccc(F)cc3)c2=O)C1	-
O=C(CCC1CCCC1)N1CCC2(CC1)CC(N(Cc1ccccc1)C1CC1)CCO2 (stereo not drawn)	13µM
CC(=O)N1CC2(CCN(Cc3ccccn3)CC2)Cc2ccccc21	-
CN1CCC(C(=O)N2CCC3(CC2)CN(S(=O)(=O)c2ccccc2)CCO3)CC1	-
Cc1ccccc1NC(=O)CCC(=O)N1CCSc2ccccc21	-
CCOc1cccc(C2Nc3ccccc3-c3cc(C)nn32)c1O (stereo not drawn)	1µM
O=C(NCCN1CCCCC1)[C@H]1C[C@@H](O)[C@H](O)[C@@H]2N=C(Nc3ccc4c(c3)OCO4)S[C@@H]21	-
COc1ccc(OC)c(S(=O)(=O)N2CCCC(CO)CCNC(=O)CC2)c1 (stereo not drawn)	-
COc1ccc(CNC(=O)N2CCC3(CC2)CC(Cc2nc(C4CC4)no2)CCO3)cc1 (stereo not drawn)	-
Cc1c(CCNC(=O)Cc2ccccc2)sc2nc(-c3ccc(F)cc3)nn12	-
CCN(CC)C(=O)N1C[C@H](NC(=O)CCc2csc(N)n2)[C@@H](C2CC2)C1	-
COc1cccc(CNC(=O)c2cc(-c3ccc(Cl)s3)nc3ccccc23)c1	-
C#CCN(C)C(=O)C[C@@H]1CCNC[C@@H]1Cc1cc(COc2ccccc2)on1	10µM
CN1CCC(N2CCC(O)(c3csc(CN4CCc5ccccc5C4)n3)CC2)CC1	-
Cc1cccc2c1nc1n2[C@@H](CNC2CCCCC2)COC1	-
CCOc1ccc(C2c3c(-c4ccccc4O)n[nH]c3C(=O)N2Cc2cccnc2)cc1OC (stereo not drawn)	-
CCOc1ccc(C(=O)Nc2c(C(=O)N3CCN(c4ccccc4F)CC3)oc3ccccc23)cc1	-
COc1ccc(NC(=O)CSc2cn(CCNC(=O)c3ccc(OC)cc3)c3ccccc23)cc1	-
O=C(Cn1cccc1-c1nc(-c2ccccc2)no1)Nc1cc(F)cc(F)c1	-

Source: PubChem BioAssay
